Screens as filed in PubChem BioAssay.
A selection: hits, their analogues and other compounds. The true share with any hit is near 1.2%.
gsp agonist: qHTS for Agonist of gsp, the Etiologic Mutation Responsible for Fibrous Dysplasia/McCune-Albright Syndrome: qHTS. 340,000 tested, 0.13% active. Potency, µM (series often up to 76.9 µM), without a hit: top-dose activation (cAMP increase), most hits filed as activators. AID 624287, 2012. gsp mutant cells, cAMP HTRF, 30 min; active = well fitted activation curve with a large enough effect; inconclusive = small, poorly fitted or top-dose-only effect, or another doubt; inactive = no such curve, though single readings can be large or run the other way; cell line not stated here;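 also: phosphodiesterase inhibitor Ro 20-1724 added with compounds to block cAMP breakdown; potency is read from the fitted curve at half-maximal effect; nearly all actives have a fitted effect of over 60% in size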
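Cells stably selected in G418 were plated at 2000/well, grown 16-24 hr, then given compounds in DMSO with the PDE inhibitor […] (300 uM solution added) for 30 min at 37C; cAMP was read by HTRF.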
TSHR antag: Antagonists of the Thyroid Stimulating Hormone Receptor: HTS campaign | Thyrotropin receptor (Homo sapiens), P16473 | AID 504810, 2011 | activity change, negative = inhibition, % at 11.5 µM | TSHR-expressing cells, TSH-stimulated cAMP HTRF, 2 h; active compounds read low | 330,000 tested, 0.2% active;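 active = activity change below a set negative limit, meaning inhibition stronger than a set level, cut at about -70% in these data; inconclusive = activity change between two set negative limits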; also: % is scaled to controls: 0 for no effect and ±100 for the full control effect
Target sequence (P16473 whole entry, looked up): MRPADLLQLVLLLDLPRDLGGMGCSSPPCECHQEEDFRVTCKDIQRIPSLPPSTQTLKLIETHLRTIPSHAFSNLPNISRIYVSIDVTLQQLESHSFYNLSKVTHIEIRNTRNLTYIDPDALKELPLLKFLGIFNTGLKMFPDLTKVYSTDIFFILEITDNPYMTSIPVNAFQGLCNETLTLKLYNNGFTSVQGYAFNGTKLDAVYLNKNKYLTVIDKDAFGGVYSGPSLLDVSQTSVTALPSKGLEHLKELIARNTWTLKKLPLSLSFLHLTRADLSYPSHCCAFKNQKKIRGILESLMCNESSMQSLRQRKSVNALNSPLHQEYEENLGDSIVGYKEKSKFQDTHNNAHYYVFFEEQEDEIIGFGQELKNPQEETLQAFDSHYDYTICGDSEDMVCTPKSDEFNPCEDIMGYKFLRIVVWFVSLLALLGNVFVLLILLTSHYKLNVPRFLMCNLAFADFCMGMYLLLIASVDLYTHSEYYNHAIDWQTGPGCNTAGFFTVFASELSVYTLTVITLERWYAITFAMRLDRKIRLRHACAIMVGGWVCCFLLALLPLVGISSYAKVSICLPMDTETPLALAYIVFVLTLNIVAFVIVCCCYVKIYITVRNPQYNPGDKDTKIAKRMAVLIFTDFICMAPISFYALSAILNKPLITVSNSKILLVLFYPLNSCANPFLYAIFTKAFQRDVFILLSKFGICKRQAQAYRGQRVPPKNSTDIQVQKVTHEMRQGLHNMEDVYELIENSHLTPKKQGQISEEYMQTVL
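Antagonism was scored as loss of TSH-driven cAMP in TSHR cells, stimulated with 4nM TSH (EC80) for 2 hours at 37 deg C and detected by homogeneous HTRF competition immunoassay.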
MmCpn inh: Inhibitors of TCP-1 ring complex (TRiC) of Methanococcus maripaludis (MmCpn): qHTS; 330,000 tested, 0.031% active; Potency, µM (titrated, usually from 76.9 µM), inactives show at the highest dose activity, negative = inhibition, actives largely listed as inhibitors; purified Mm-Cpn ATPase, ADP Transcreener TR-FRET; active = well fitted inhibition curve with a large enough effect; inconclusive = small, poorly fitted or top-dose-only effect; also: potency is read from the fitted curve at half-maximal effect; % is scaled to controls: 0 for no effect and ±100 for the full control effect; nearly all actives have a fitted effect of over 80% in size
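Reaction buffer contained 30 mM Tris pH 7.4, 100 mM KCl, 5 mM MgCl2 and 1 mM DTT. Mm-CPN (25 nM final) hydrolysed 10 uM ATP over 30 min at 37°C; ADP was read by HTRF.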
uPA generation: qHTS for Inhibitors of Cell Surface uPA Generation; cell surface uPA generation assay, qHTS; Potency, µM (series often up to 38.3 µM), without a hit: at the top dose activity change, negative = inhibition, actives largely listed as inhibitors; 330,000 tested, 0.31% active; AID 540303, 2011; active = well fitted inhibition curve with a large enough effect; inconclusive = small, poorly fitted or top-dose-only effect; inactive = no such curve, though single readings can be large or run the other way; tested in mouse RAW 264.7 cells; also: potency is read from the fitted curve at half-maximal effect; % is scaled to controls: 0 for no effect and ±100 for the full control effect; nearly all actives have a fitted effect of over 55% in size
CCT chaperon mod: High-Throughput Screening for Modulators of Cytosolic Chaperonin Activity | purified chaperonin ATPase assay, HTRF ADP detection, 30 min | 360,000 tested, 0.3% active | activity change, % (no concentration beside the values), hits read low; in the data active = activity change below about -30%; also: % is scaled to controls: 0 for no effect and ±100 for the full control effect
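We incubate TRiC, 40 or 20 nM final, with library compounds at 76 uM and 10 uM ATP for 30 min at 37 °C. ADP formed is detected with Transcreener HTRF reagents after 30 min at room temperature.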
gsp antag: qHTS for Antagonists of gsp, the Etiologic Mutation Responsible for Fibrous Dysplasia/McCune-Albright Syndrome: qHTS. gsp-mutant cells, cAMP HTRF, 30 min. Potency, µM (titrated, usually from 76.9 µM), for the others: top-dose activity change, negative = inhibition, most hits filed as inhibitors. 340,000 tested, 0.4% active. AID 624288, 2012; calls by dose curve; cell line not stated here;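 also: intracellular cAMP measured with PDE inhibitor Ro 20-1724 present during compound exposure; potency is read from the fitted curve at half-maximal effect; % is scaled to controls: 0 for no effect and ±100 for the full control effect; nearly all actives have a fitted effect of over 65% in size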
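HTRF cAMP read-out (cAMP-d2 plus anti-cAMP antibody-K in lysis buffer, 30 min RT). Before lysis, cells are exposed to compounds with […] for 30 min at 37C in DPBS containing Ca/Mg, BSA and Tween 20.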
An asterisk follows results filed as active; ? = inconclusive; nt = no result given; [ ] = another dose, or the depositor's remark.

SMILES	gsp agonist	TSHR antag	MmCpn inh	uPA generation	CCT chaperon mod	gsp antag
O=c1cc(-c2ccc(O)c(O)c2)oc2ccc3ccccc3c12	1%	-23	1%	-13%	0	-13%
CCn1c2ccccc2c2cc(/C=N/n3c(-c4cc(C)[nH]n4)n[nH]c3=S)ccc21	-1%[15.4 µM]	-21	1%	6%	-2	35µM*
NC(=O)C1CCN(C(=O)COc2ccc3ccccc3c2)CC1	-12%	-13	2%	2%	-1	13%
Fc1ccccc1/C=N/Nc1ccc(Cl)nn1	?	-2	1%	7%	1	-2%
CCOC(=O)c1ccc(Oc2nc(N(C)C)nc(N3CCOCC3)n2)cc1	27%	-15	0%	10%	-1	50µM*
O=C(COC(=O)c1ccc([N+](=O)[O-])cc1)Nc1ccc(Cl)cn1	32%[15.4 µM]	6	1%	3%	-5	5%
CC(=O)NC1C(=O)N(CCN2CCOCC2)c2ccc(Cl)cc21 (centres undefined)	?	20	-6%	3%	-30*	5%
Cn1cnc(S(=O)(=O)N2CCN(c3ccccc3)CC2)c1	14%	-4	0%	-9%	-78*	8%
CCOc1cccc(NC(=O)/C(C#N)=C/c2cccnc2)c1	-7%	-3	0%	-7%	-3	7%
O=C1N/C(=N/NC(=O)c2cccc3ccccc23)S/C1=C\c1ccccc1OCc1ccccc1	?	19	3%	-4%	0	28µM*
CNc1nc(-c2cccc(C(=O)N(C)C)c2)cn2ccnc12	nt	nt	nt	nt	0	nt
c1coc(CN=C2NC(=NCc3ccco3)c3ccccc32)c1	-31%	-10	-17%	-6%	1	-9%
Fc1ccccc1-n1c(-c2ccc3ccccc3n2)n[nH]c1=S	1%	20	0%	1%	-1	-13%
COc1ccc(-c2cc(=O)c3ccccc3o2)cc1	24%	-12	-8%	?	-46*	-16%
CCOc1ccc(N(CC(=O)Nc2ccc(C)c(C)c2)S(=O)(=O)c2c(C)noc2C)cc1	-49%	-21	-1%	13µM*	-1	-3%
Cc1ccc(N(C(=O)c2csnn2)C(C(=O)NC(C)(C)C)c2ccccn2)cc1 (centres undefined)	4%	-2	0%	2%	-1	12%
Cc1ccccc1-n1nc2c(c1NC(=O)C(C)(C)C)CS(=O)(=O)C2	-31%	-4	2%	13%	-43*	10%
Cn1cc(CNCc2cnc3ccccn23)c(-c2ccc(Oc3ccccc3)cc2)n1	26%	-1	1%	-4%	2	-17%
COc1ccc(N(CC(=O)Nc2nccs2)S(=O)(=O)c2c(C)[nH]c(=O)[nH]c2=O)cc1	26%	14	2%	5%	-37*	1%
O=C1c2ccccc2-c2onc3c(N4CCN(CCO)CC4)cc(N4CCN(C(=O)c5ccco5)CC4)c1c23	-13%[15.4 µM]	-9	-16%	2%	1	18µM*
CCc1ccc(NC(=O)c2nc(S(=O)(=O)Cc3ccccc3)ncc2Cl)cc1	nt	-74*	1%	nt	nt	nt
CCn1c(Oc2cccc(Br)c2)nc2c1c(=O)n(C)c(=O)n2C	11%	12	1%	27%	-44*	-23%
